Assay outcomes deposited in PubChem BioAssay by National Center for Advancing Translational Sciences (NCATS).
Only some compounds are listed: those with a hit (about 21% of all), similar ones and a draw of the others.
Pf growth 96h: inhibits malaria parasite growth, 96 h; P. falciparum luciferase reporter growth, 96 h; Potency, µM (doses to about 28.7 µM), usual class: inhibitors; 320,000 tested, 6.9% active
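Parasite growth measured via integrated firefly luciferase reporter in P. falciparum. Infected erythrocytes at 2% hematocrit, 0.05% parasitemia final were treated 96 hours at 37 C under 5% CO2, and luminescence was read.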
Pf growth 48h: inhibits P. falciparum growth in the first generation, 48 h | Potency, µM (titrated, usually from 28.7 µM), actives largely listed as inhibitors | 310,000 tested, 5.9% active | P. falciparum luciferase growth in erythrocytes, 48 h
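First compound was added to culture medium, then infected red cells at 0.1% parasitemia and 2% hematocrit (final). After incubation at 37 C under 5% CO2, luciferase detection reagent was dispensed and light output recorded.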
Sm TGR inh: blocks Schistosoma mansoni thioredoxin glutathione reductase | AID 485364 | purified TGR, DTNB reduction, TNB absorbance 405 nm | Q962Y6 | Potency, µM (top dose mostly 114 µM), hits mostly inhibitors | 360,000 tested, 3% active; note: nearly all actives have a fitted effect of over 60% in size
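Kinetic colorimetric format: TGR-catalysed, NADPH-driven DTNB reduction monitored via TNB absorbance. Enzyme dispensed at 20 nM; compound exposure 15 min at room temperature before reaction start.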
Shiga inhibitor: blocks Shiga toxin action in Vero cells | inhibition, % at 38.7 µM | Vero cells, Shiga toxin protein synthesis inhibition reporter | 290,000 tested, 9.2% active; in the data active = inhibition mostly above about 28%, no sharp cut-off; inactive = mostly below about 43%
NS1 inh: blocks influenza NS1 protein function | Potency, µM (doses to about 46.1 µM) | 270,000 tested, 0.4% active; calls by dose curve; note: actives are rising curves; nearly all actives have a fitted effect of over 50% in size
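A cell-based growth assay was used: compounds that relieve NS1-induced slow growth of budding yeast raise OD600. Assay medium was yeast nitrogen base with ammonium sulphate and -URA supplement, pH 6.0, with 2% galactose.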
Cycloheximide cs: affects cycloheximide protein synthesis inhibition readout, counter-screen; max response, %; 300,000 tested, 12% active; cell reporter, cycloheximide protein synthesis inhibition counterscreen; in the data active = max response mostly above about 13%, no sharp cut-off; inactive = mostly below about 14%; note: read at 38.3 µM for the half of the compounds with a filed dose
Numbers stand for hits; 0 = inactive; ? = inconclusive; - = no result given; ! = a repeat was not active. Unless noted, calls come from the whole dose curve; as a rule, active = well fitted curve in the direction sought with a large enough effect; inconclusive = small, poorly fitted or top-dose-only effect, or another doubt; inactive = no such curve, though single readings can be large; an effect the other way counts as inactive or inconclusive.

SMILES	Pf growth 96h	Pf growth 48h	Sm TGR inh	Shiga inhibitor	NS1 inh	Cycloheximide cs
CCOC(=O)c1c(C)[nH]c(C(=O)CSc2ccc(Cl)cc2)c1C	-	0	0	89	0	22
COCCCNc1ncnc2ccc(C)cc12	?	0	0	39	0	15
COCCn1c(SCc2csc(-c3ccccc3)n2)nc2ccccc21	11.7µM	0	0	0	0	0
Cc1nn(-c2ccccc2)c(C)c1/C=N/NC(=O)c1cc(-c2cccs2)[nH]n1	0	?	0	0	0	0
CC(C)(C)c1ccc(C(=O)/C=C2\NC(=O)CS2)cc1	0	0	0	0	0	26
COc1ccc(NC(=O)c2ccccc2NC(=O)c2cccs2)cc1	0	0	0	0	0	0
COC(=O)c1ccc(N/C=C/C(=O)c2ccccc2)cc1	13µM	0	0	48	0	43
CC(C)(C)c1ccc(-c2nnc(N)s2)cc1	0	0	0	80	0	59
CCn1c(COc2ccccc2)nc2ccccc21	0	0	0	36	0	24
COc1ccccc1-n1c(SCC(=O)O)nnc1-c1ccc(S(=O)(=O)N2CCCCC2)cc1	12µM	0	0	0	0	0
O=[N+]([O-])c1cc([N+](=O)[O-])c2cc3ccccc3nc2c1	0	?	3.55µM	0	0	0
CC(C)(C)c1ccc(NC(=O)C(=O)C2C(=O)Nc3ccccc32)cc1 (stereo unspecified)	0	0	0	48.6	-	32.3
Cc1ccc(-c2nnc3ccc(SCC(=O)N4CCc5ccccc54)nn23)cc1	0	0	0	0	0	0
COc1ccc(S(=O)(=O)N2CCOCC2)cc1NC(=O)c1ccccc1-c1ccc(C(F)(F)F)cc1	?	?	0	0	?	0
CN(C)c1ccc(N2C(=NC(=O)C3CCCO3)SC3CS(=O)(=O)CC32)cc1 (stereo unspecified)	0	0	0	0	0	38
COC(=O)c1sc(N)c(C(=O)OC)c1COC(=O)CCNS(=O)(=O)c1ccc(C)cc1	10µM	?	0	0	0	0
CC1Cc2ccccc2N1C(=O)CCNS(=O)(=O)c1cccc2nsnc12 (stereo unspecified)	2.62µM	0	0	0	0	0
OC(COc1ccc(OCc2ccccc2)cc1)CN1CCCCC1 (stereo unspecified)	-	0	0	73.8	0	30.9
C=CCc1ccc(OCC(O)CN2CCN(c3ccccc3OC)CC2)c(OC)c1 (stereo unspecified)	0	0	0	0	0	0
COCCNC(=O)CCC(=O)NNc1nc2ccccc2c2nc(-c3ccccc3)nn12	0	0	0	0	-	0
CCCc1cc(C(=O)NNC(=S)NCC)c2ccccc2n1	0	0	0	0	0	0
CC(C)(C)c1ccc(C(=O)NCC(c2cccs2)S(=O)(=O)c2cccs2)cc1 (stereo unspecified)	-	-	35.5µM	-	-	-
O=C(COc1ccc2c3c(c(=O)oc2c1)CCC3)Nc1ccccn1	0	0	0	0	0	19.6
CCCCNC(=O)COC(=O)c1ccc(C)c(NC(=O)c2ccco2)c1	0	0	0	0	-	0
COc1ccc(C(C(=O)NCC2CCCO2)N(C(=O)CNC(=O)c2ccco2)c2cc(C)ccc2C)cc1OC (stereo unspecified)	0	?	0	0	0	0
SMILES	Pf growth 96h	Pf growth 48h	Sm TGR inh	Shiga inhibitor	NS1 inh	Cycloheximide cs
CC(=O)c1cc2c(cc1NC(=O)c1ccc(Cl)cc1)OCCO2	0	0	0	-	0	0
CN1C(=O)/C(=C\N2CCc3ccccc32)C(=O)NC1=S	9.28µM	0	?	0	0	13.2
Cc1csc(NC(=O)CSc2nnc3c4ccccc4nc(C(C)(C)C)n23)n1	0	0	0	0	?	0
Cc1ccsc1C(=O)N(C)CC(=O)Nc1ccccc1Br	0	0	0	-	-	-
Cc1ccc(N(CC(=O)NCc2ccccc2Cl)S(=O)(=O)c2c(C)noc2C)cc1	?	?	0	0	0	0
O=C(NCCOc1ccccc1Cl)c1cc(F)c(F)cc1Cl	0	0	0	74	0	53
COc1cc(C(O)c2nc3ccccc3n2C(C)C)cc(OC)c1OC (stereo unspecified)	0	0	0	0	0	0
COc1ccc(S(=O)(=O)N2CCN(Cc3nc4ccc(C)cc4o3)CC2)cc1OC	-	-	0	-	-	-
CCOC(=O)c1c(C)c(/C=N/Nc2ccccc2)n(C)c1C	?	?	0	0	0	13
O=C(/C=C/Nc1cccc(F)c1)c1ccco1	?	-	0	76	0	35
COc1ccc(C(=O)Nc2ccc(N3CCOCC3)cc2)cc1S(=O)(=O)N1CCCC1	0	?	0	-	-	-
COCCn1nnnc1SCC(=O)c1ccccc1	?	0	0	0	0	14
O=C(Cc1cccs1)N/N=C/C=C\c1ccco1	0	0	25µM	0	0	0
O=C(NCc1ccncc1)C1CCC(=O)N(CCc2ccc(Cl)cc2)C1 (stereo unspecified)	9.28µM	?	0	0	0	0
CC1CN(C(=O)NCc2ccccc2)c2cc(Cl)ccc2O1 (stereo unspecified)	2.6µM	0	0	0	0	0
CCn1c(CNC(=O)c2ccccc2F)cc2cc(C)ccc21	0	?	0	0	0	15
Cc1cccc(NC(=O)C(=O)NCC(c2cccnc2)N2CCOCC2)c1 (stereo unspecified)	-	-	0	-	-	-
CCOc1ccccc1CNS(=O)(=O)c1cnc(N)nc1	-	-	0	-	-	-
O=C(O)c1csc(-c2ccccc2)n1	0	0	0	0	0	0
Cc1ccc(N(C)S(=O)(=O)c2nnc(NC(=O)CC(C)C)s2)cc1	-	-	0	-	-	-
Cc1ccc(Nc2sc(C(=O)c3ccccc3)c(N)c2S(=O)(=O)c2ccccc2)cc1Cl	-	-	0	-	-	-
NS(=O)(=O)c1cccc(NC(=O)Nc2ccccc2)c1	0	2.08µM	0	0	0	10.9
C=CCc1ccc(OCC(O)CN2CCC(Cc3ccccc3)CC2)c(OC)c1 (stereo unspecified)	?	?	50.1µM	0	0	0
COc1cc(/C=N/NC(=O)Nc2ccccc2)ccc1OC(C)=O	0	0	0	53.2	0	39.4
O=C(OCc1c(F)cccc1Cl)c1cnc2ccccc2n1	0	0	0	0	0	0
O=c1[nH]c2ccccc2nc1-c1cccs1	0	0	0	119.8	0	42.6
